Most compounds without a hit are left out; they make up all but 1.7% or so of the library.
mIDH1 inhibitor – human IDH1 R132H inhibition. O75874. IDH1-R132H enzyme, NADPH consumption, diaphorase/resazurin fluorescence. Potency, µM (highest dose often 76.6 µM), for the others: at the highest dose activity change, negative = inhibition, usual class: inhibitors. 390,000 compounds, 0.093% hits. AID 602179; further: on the % scale 0 is the no-effect control and ±100 the full control effect; nearly all actives have a fitted effect of over 65% in size
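IDH1-R132H (0.5 ug/mL dispensed) in pH 7.5 Tris buffer was preincubated 30 min with compound, then given a substrate mix of 0.016 mM NADPH and 2 mM alpha-KG for 80 min at room temperature; remaining NADPH was read by diaphorase/resazurin fluorescence.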
rTrxR1 inhibitor – rat TrxR1 inhibition | AID 588453 | Potency, µM (doses to about 114 µM), for the others: at the highest dose activity change, negative = inhibition, actives largely listed as inhibitors | recombinant rTrxR1, NADPH fluorescence consumption, selenite substrate | 390,000 compounds, 1% hits; further: on the % scale 0 is the no-effect control and ±100 the full control effect; nearly all actives have a fitted effect of over 65% in size
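Rat TrxR1 (90 nM in the dispensed reagent) was pre-reduced with 400 uM NADPH for 5 min at room temperature, then incubated with compound for 15 min. After 400 uM selenite was added, NADPH fluorescence (Ex 340/Em 450 nm) was followed for 8 min.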
12-LOX inh – ALOX12 (human) lipoxygenase inhibition; P18054; purified 12hLO, xylenol orange hydroperoxide absorbance; Potency, µM (series often up to 108 µM), for inactives: top-dose activity change, negative = inhibition, hits mostly inhibitors; 580,000 compounds, 1.1% hits; AID 1671190; further: on the % scale 0 is the no-effect control and ±100 the full control effect
Target sequence (P18054 whole entry, looked up): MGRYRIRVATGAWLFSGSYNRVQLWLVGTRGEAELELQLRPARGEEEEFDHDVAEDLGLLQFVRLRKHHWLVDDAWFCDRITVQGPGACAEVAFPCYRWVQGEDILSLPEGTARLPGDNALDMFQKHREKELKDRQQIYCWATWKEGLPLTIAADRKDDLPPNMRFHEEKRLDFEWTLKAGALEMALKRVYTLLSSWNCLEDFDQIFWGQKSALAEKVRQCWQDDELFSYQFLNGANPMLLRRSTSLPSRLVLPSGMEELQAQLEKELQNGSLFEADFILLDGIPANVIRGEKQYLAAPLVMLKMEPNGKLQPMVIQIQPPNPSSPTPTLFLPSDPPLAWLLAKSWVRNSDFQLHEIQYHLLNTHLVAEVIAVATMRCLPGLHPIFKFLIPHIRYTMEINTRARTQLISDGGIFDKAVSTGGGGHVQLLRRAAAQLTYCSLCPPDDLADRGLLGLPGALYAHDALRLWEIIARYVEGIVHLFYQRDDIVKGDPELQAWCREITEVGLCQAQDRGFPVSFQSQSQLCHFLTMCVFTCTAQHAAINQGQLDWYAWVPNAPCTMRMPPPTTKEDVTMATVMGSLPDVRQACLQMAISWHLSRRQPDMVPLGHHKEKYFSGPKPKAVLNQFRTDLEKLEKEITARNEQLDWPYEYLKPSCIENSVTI
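Purified human 12hLO (150 nM final) in 25 mM Hepes, 0.01% Triton X-100, pH 7.0 was preincubated 15 min at room temperature with compound. Then 40 uM arachidonic acid was added, 30 min. Hydroperoxide was read by Fe-XO absorbance ratio 573/405 nm.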
GRP78 ERSR act – induces the endoplasmic reticulum stress response in human glioma cells; U87-MG GRP78 promoter luciferase reporter, 16 h; Potency, µM, without a hit: top-dose activation, actives largely listed as activators; AID 602332; 420,000 compounds, 0.02% hits; further: series mostly up to about 76 µM; % of control where 0% means no effect; nearly all actives have a fitted effect of over 35% in size
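Stably transfected U87-MG human glioma cells carrying a GRP78-based luminescent sensor were seeded at 1000 cells/well, pin-dosed with compounds and incubated 16 h. Luciferase reagent was then added, and end-point luminescence was read after 10 min at room temperature.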
TrxR1 substrate – is turned over as a substrate by rat TrxR1. Potency, µM (titrated, usually from 114 µM), for inactives: at the top dose activity change, negative = substrate turnover. O89049. 390,000 compounds, 0.01% hits. purified TrxR1 substrate turnover, NADPH consumption readout; further: on the % scale 0 is the no-effect control and ±100 the full control effect; nearly all actives have a fitted effect of over 50% in size
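Rat TrxR1, dispensed at 90 nM, was prereduced with 400 uM NADPH (final) for 5 min at ~22 deg C, then incubated with compound 15 min before 400 uM selenite. A first-read NADPH fluorescence drop versus no-compound background flagged substrates.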
Anesthetic bind – binds horse apoferritin like a general anesthetic; P02791; apoferritin/1-aminoanthracene competitive binding, fluorescence; Potency, µM (top dose mostly 77.5 µM), inactives show top-dose activity change, negative = displacement, usual class: inhibitors; 350,000 compounds, 0.074% hits; further: on the % scale 0 is the no-effect control and ±100 the full control effect; nearly all actives have a fitted effect of over 20% in size
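10 uM apoferritin + 50% sat. 1-AMA, PBS; cpd 10 min RT; Ex380/Em535 endpoint; normalized to free probe vs complex; 4-param Hill fit; propofol titration as pos. ctrl.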
Active calls of the source: *; ? = inconclusive; nt = no result shown; [ ] = dose if it differs, or a comment. The call rests on the fitted dose curve; in most records, active means well fitted curve in the direction sought with a large enough effect; inconclusive means small, poorly fitted or top-dose-only effect, or another doubt; inactive means no such curve, though single readings can be large; an effect the other way counts as inactive or inconclusive. Potency means the concentration at half of the fitted maximal effect.

SMILES | mIDH1 inhibitor | rTrxR1 inhibitor | 12-LOX inh | GRP78 ERSR act | TrxR1 substrate | Anesthetic bind
O=C(CSc1nc2ccccc2c(=O)[nH]1)c1cccs1 | 0.5% | 5.4% | 6.31µM* | 4.5% | -2.8% | -20.8%
CCOC(=O)c1ccc2[nH]c(CSCC(=O)Nc3cccc(Cl)c3C)cc(=O)c2c1 | nt | nt | -5.3% | nt | nt | nt
COc1ccc(NS(=O)(=O)c2ccc(NC(=S)NC(=O)c3ccc(Br)cc3)cc2)nn1 | 1.0% | ? | 25.1µM* | -1.8% | -19.7% | -1.4%
CCOc1ccc(-c2nnc(SCC(=O)NCc3ccc(Cl)cc3)o2)cc1 | 10.7% | 50.1µM* | -27.0% | -1.5% | -1.8% | 4.3%
CCC(C)Nc1ccc(NC(C)CC)cc1 (centres undefined) | 6.0% | 20µM* | nt | -11.4% | ? | nt
CC(C)c1cccc(C(C)C)c1NC(=O)COC(=O)c1ccc2c(c1)NC(=O)CS2 | nt | nt | -18.1% | nt | nt | nt
CSc1nc(SCCO)c2sc3nc(-c4ccco4)c4c(c3c2n1)CC(C)(C)OC4 | -6.9% | 56.2µM* | -38.7% | 0.7% | 1.7% | ?
CC(C)NC(=O)CCS(=O)(=O)c1cccc2nonc12 | 8.9% | -31.6%[57.1 µM] | -14.4% | 2.2% | 15.0%[57.1 µM] | 2.9%
Oc1cc(CNCc2ccccc2)c(O)cc1CNCc1ccccc1 | -2.3% | 79.4µM* | 103.2% | -2.5% | -10.0% | nt
CCc1c(O)nc(SC2CC(=O)N(c3ccccc3)C2=O)[nH]c1=O (centres undefined) | -0.1% | -12.0% | 10µM* | -5.3% | -7.2% | ?
Cc1ccc(S(=O)(=O)N2CCN(c3nc(-c4ccncc4)nc4ccccc34)CC2)cc1 | nt | 44.7µM* | nt | nt | 4.5% | nt
O=C1NC(=NC2CCCCC2)C2(CCN(Cc3ccsc3)C2)N1c1cccnc1 (centres undefined) | nt | nt | 4.6%[6.33 µM] | nt | nt | nt
Cc1ccc(C(=O)N(C)Cc2ccc(F)cc2)cc1 | nt | nt | 41.2%[176 µM] | nt | nt | nt
O=C(/C=C/c1ccco1)NCc1ccco1 | 8.5% | 70.8µM* | 0.0% | -0.5% | -6.3% | 2.5%
COCCCOc1cc(C[C@@H](C[C@H](N)[C@@H](O)C[C@H](C(=O)NCC(C)(C)C(N)=O)C(C)C)C(C)C)ccc1OC | nt | nt | ? | -1.0% | nt | nt
CC1CC(C)(C)Nc2ccc(N=O)cc21 (centres undefined) | 26.7% | 0.891µM* | 3.9% | -1.4% | -3.6%[57.1 µM] | -20.6%
CCOC(=O)C1Nc2ccc(C(F)(F)F)cc2C2c3ccccc3CC12 (centres undefined) | 7.0% | 8.1%[57.1 µM] | -4.7% | -12.9% | -7.8%[57.1 µM] | nt
N#Cc1ccc(NC(=O)COC(=O)CNC(=O)C2CCCCC2)cc1 | 0.8% | 4.3% | 0.0% | -4.6% | 1.8% | 8.91µM*
Cc1ccc(C(=O)OCC(=O)c2ccc(C3CCCCC3)cc2)c(C)c1 | nt | nt | 2.7% | nt | nt | nt
CN1CCN(C(=O)c2cn[nH]n2)CC12CCC(=O)N(CCO)CC2 (centres undefined) | nt | nt | -7.5% | nt | nt | nt
Cn1nccc1CN1CCn2c(nnc2-c2cccnc2)C1 | nt | nt | 19.3%[176 µM] | nt | nt | nt
Cc1ccc2nc3c(nc2c1C)CCCC3 | 0.1% | 8.0%[57.1 µM] | -23.0% | -1.8% | 13.5%[57.1 µM] | 5.6%
Cc1nn(C)c(C(=O)Sc2ccccc2)c1[N+](=O)[O-] | -7.0% | ? | 0.0% | -10.8% | -19.8% | -12.4%
CCOC(=O)COc1ccc2ccccc2c1/C=C/[N+](=O)[O-] | 1.5% | 7.08µM* | -16.9% | -13.6% | -5.6% | -10.1%
CCc1nc2ccccc2n1CCCCOc1cccc(C)c1 | 16.7% | 8.9% | 39.8µM* | -3.5% | -4.0% | -18.9%
SMILES | mIDH1 inhibitor | rTrxR1 inhibitor | 12-LOX inh | GRP78 ERSR act | TrxR1 substrate | Anesthetic bind
S=c1[nH]nc(-c2ccc(Cl)cc2)n1-c1ccc(Cl)cc1 | -3.5% | -24.7%[57.1 µM] | 10µM* | -3.8% | 6.3% | -6.3%
CCC(C)Sc1cc(C)c(C#N)c2nc3ccccc3n12 (centres undefined) | ? | 3.9%[57.1 µM] | 0.8% | -4.3% | -7.0% | 11.4%
Cc1cccc(NC(=S)NC(=O)c2ccc(-c3ccccc3)cc2)n1 | 0.2% | 3.6% | 35.5µM* | 17.3% | -4.3% | 0.4%
C#CCOCCOCCOCCNc1nc(N2CCN(C(=O)CCCCCCCCCCNC(=O)[C@H](CCCCN)n3cc(CCO)nn3)CC2)nc(N2CCN(C(=O)CCCCCCCCCCNC(=O)[C@@H]([C@H](C)O)n3cc(C)nn3)CC2)n1 | 15.8% | 50.1µM* | nt | -2.2% | 6.0% | nt
Cc1csc(NC(=O)CCc2c(C)nn(C)c2C)n1 | nt | nt | 39.8% | nt | nt | nt
S=c1[nH]nc(-c2ccc(Cl)cc2Cl)n1-c1ccc(Cl)cc1 | 9.0% | -8.3% | 12.6µM* | -3.1% | -5.6% | -4.2%
Nc1ccc(-c2nc3ccc(N)cc3o2)cc1 | 9.1% | 79.4µM* | -8.5% | -10.5% | 846.3% | 660.1%
O=C(C1CCCCC1)N1CC(=O)N2CCCc3ccccc3C2C1 (centres undefined) | nt | nt | 2.1%[22.9 µM] | nt | nt | nt
COc1ccc(CN2CCCC3(CN[S+](=O)([O-])c4ccccc4N3)C2)cc1 (centres undefined) | nt | nt | 35.8% | nt | nt | nt
CCCN(CC(=O)Nc1ccccc1C)C(=O)c1ccc(-c2ccc([N+](=O)[O-])cc2)o1 | -18.8% | 3.55µM* | ? | 1.6% | -3.4% | nt
CCCn1c(=O)[nH]c(=O)c2c1nc(-c1ccc3ccccc3c1)n2CCN1CCOCC1 | nt | nt | 3.3% | nt | nt | nt
CCOc1ccccc1NC(=O)N1CCCC(Cc2ncc(C)n2C(C)C)C1 (centres undefined) | nt | nt | 12.1% | nt | nt | nt
O=S(=O)(NCCc1nnc2ccc(SCc3cccc(Cl)c3)nn12)c1ccccc1 | -20.2% | 10.1% | -2.3% | -3.8% | 3.9% | ?
Clc1ccc(Nc2ncnc3c2cnn3-c2ccccc2)cc1 | 33.1% | 34.1% | 25.1µM* | 1.7% | 12.5% | 5.0%
CN(C)c1ccc(/C=C/c2cc3ccccc3c[n+]2C)cc1 | nt | -24.5% | nt | -5.9% | -14.8% | nt
NC(=O)C[n+]1cccc2ccccc21 | 7.2% | 0.0%[57.1 µM] | ? | -3.2% | 16.2%[57.1 µM] | 6.3%
COc1ccccc1NC(=O)Cn1nc(-c2ccc3c(c2)OCCO3)ccc1=O | -13.6% | 13.5% | 0.0% | 4.6% | -1.7% | 11.2µM*
CCOC(=O)c1cnc2c(C)c(Cl)ccc2c1NCCCN1CCOCC1 | 0.6% | 2.9% | 44.7µM* | -2.6% | -5.4% | -7.3%
CN(C)CC(=O)N1Cc2ccccc2OC2(CCN(C(=O)N3CCN(C)CC3)CC2)C1 | nt | nt | 17.7%[6.33 µM] | nt | nt | nt

Screening data as filed in PubChem.
